Inconclusive results are not listed. Where a call stands in place of a potency, no number is given. Activity calls are given as the source filed them. Calls come from the whole dose curve; as a rule, active = well fitted curve in the direction sought with a large enough effect in the repeat runs; inconclusive = weak or mixed curves; inactive = no such curve, though single readings can be large; an effect the other way counts as inactive or inconclusive.
Experiments:
[1] = target: Cytochrome P450 2C19 (Homo sapiens) (UniProt P33261); test: Cytochrome P450 Family 2 Subfamily C Member 19 (CYP2C19) small molecule antagonists: luciferase reporter qHTS assay (AID 1671197); note: nearly all actives have a fitted effect of over 65% in size; note: potency is the fitted concentration of half-maximal effect
Cytochrome P450 2C19 (Homo sapiens), sequence (P33261 whole entry, looked up): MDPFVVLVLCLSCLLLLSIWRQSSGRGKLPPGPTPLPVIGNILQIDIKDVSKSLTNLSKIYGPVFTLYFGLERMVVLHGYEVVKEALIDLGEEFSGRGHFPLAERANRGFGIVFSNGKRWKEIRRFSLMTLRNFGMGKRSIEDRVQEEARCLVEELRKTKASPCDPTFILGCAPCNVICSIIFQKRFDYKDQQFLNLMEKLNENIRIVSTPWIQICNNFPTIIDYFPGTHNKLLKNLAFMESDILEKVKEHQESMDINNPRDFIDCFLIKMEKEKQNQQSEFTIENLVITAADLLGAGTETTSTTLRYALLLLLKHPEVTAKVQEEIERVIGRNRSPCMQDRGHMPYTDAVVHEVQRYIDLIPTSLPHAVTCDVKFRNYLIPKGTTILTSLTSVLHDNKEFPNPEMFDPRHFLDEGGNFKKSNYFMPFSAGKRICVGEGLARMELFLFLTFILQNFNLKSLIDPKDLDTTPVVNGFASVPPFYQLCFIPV
Method in brief: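 P450-Glo CYP2C19 system: enzyme-substrate mix with compound 10 min at room temperature, then NADPH regeneration solution, 1 h at 37C. Proluciferin-to-luciferin conversion detected by luminescence after 20 min with detection reagent; ketoconazole as positive control.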

[2] = target: Cytochrome P450 1A2 (Homo sapiens) (UniProt P05177); test: Cytochrome P450 Family 1 Subfamily A Member 2 (CYP1A2) small molecule antagonists: luciferase reporter qHTS assay (AID 1671199); note: nearly all actives have a fitted effect of over 50% in size; note: potency is the fitted concentration of half-maximal effect
Cytochrome P450 1A2 (Homo sapiens), sequence (P05177 whole entry, looked up): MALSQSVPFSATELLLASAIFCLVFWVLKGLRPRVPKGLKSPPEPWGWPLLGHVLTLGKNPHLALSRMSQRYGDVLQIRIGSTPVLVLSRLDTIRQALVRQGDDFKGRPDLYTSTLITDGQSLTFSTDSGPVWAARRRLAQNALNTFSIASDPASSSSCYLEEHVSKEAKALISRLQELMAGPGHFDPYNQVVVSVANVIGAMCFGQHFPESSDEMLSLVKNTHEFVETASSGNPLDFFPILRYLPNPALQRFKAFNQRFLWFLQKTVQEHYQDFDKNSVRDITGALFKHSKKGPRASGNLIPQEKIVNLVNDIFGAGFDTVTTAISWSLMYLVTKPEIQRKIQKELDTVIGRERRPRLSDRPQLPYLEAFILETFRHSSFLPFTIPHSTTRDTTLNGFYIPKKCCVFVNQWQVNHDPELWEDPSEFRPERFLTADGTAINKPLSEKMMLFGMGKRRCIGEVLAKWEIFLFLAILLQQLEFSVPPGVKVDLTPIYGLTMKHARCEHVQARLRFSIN
Method in brief: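 P450-Glo CYP1A2, 1536-well qHTS: enzyme/proluciferin substrate + cpd (DMSO), 10 min RT; NADPH regen, 1 h RT; detection reagent, 20 min; luminescence, RLU.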

[3] = target: Voltage-gated inwardly rectifying potassium channel KCNH2 (Homo sapiens) (UniProt Q12809); test: Human Ether-a-go-go-Related Gene (hERG) channel small molecule antagonists: fluorescence cell-based qHTS assay (AID 1671200); note: series mostly up to about 77 µM; nearly all actives have a fitted effect of over 50% in size
Voltage-gated inwardly rectifying potassium channel KCNH2 (Homo sapiens), sequence (Q12809 whole entry, looked up): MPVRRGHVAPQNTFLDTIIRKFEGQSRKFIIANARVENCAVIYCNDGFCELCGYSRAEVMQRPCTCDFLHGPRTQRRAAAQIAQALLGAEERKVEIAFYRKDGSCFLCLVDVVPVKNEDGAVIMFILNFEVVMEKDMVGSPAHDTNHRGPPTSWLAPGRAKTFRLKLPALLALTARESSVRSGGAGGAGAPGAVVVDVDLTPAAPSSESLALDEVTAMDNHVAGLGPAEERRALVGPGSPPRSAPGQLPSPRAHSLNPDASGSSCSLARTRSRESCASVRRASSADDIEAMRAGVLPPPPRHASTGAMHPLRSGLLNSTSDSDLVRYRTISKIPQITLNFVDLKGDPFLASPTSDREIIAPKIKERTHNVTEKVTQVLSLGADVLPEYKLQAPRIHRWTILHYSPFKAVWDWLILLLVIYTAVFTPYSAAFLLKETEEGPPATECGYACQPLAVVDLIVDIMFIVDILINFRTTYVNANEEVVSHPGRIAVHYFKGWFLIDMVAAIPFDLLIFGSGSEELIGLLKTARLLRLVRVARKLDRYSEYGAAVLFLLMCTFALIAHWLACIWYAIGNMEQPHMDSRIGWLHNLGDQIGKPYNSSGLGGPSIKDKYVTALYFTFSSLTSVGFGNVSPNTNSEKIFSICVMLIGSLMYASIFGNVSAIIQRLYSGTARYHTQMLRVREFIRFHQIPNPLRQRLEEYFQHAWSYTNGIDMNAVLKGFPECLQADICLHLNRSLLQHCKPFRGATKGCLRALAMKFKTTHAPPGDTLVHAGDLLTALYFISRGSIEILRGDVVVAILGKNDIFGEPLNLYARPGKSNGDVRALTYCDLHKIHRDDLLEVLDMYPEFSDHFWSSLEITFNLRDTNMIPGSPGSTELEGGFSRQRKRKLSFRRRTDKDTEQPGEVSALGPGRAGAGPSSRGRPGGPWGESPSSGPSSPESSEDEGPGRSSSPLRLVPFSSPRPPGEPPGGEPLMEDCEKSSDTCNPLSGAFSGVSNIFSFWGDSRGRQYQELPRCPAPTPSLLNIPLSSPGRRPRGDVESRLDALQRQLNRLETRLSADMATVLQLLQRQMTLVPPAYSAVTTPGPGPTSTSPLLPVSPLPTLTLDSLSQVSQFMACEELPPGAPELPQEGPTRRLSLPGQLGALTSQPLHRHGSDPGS
Method in brief: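 Thallium flux as potassium surrogate: FluxOR II dye loaded 1 h at room temperature into hERG-expressing U2OS cells, then stimulus buffer added after 10 min. Kinetic 480 nm excitation/540 nm emission read, 2 min.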

[4] = target: Cytochrome P450 2C9 (Homo sapiens) (UniProt P11712); test: Cytochrome P450 Family 2 Subfamily C Member 9 (CYP2C9) small molecule antagonists: luciferase reporter qHTS assay (AID 1671198); note: series mostly up to about 120 µM; nearly all actives have a fitted effect of over 50% in size
Cytochrome P450 2C9 (Homo sapiens), sequence (P11712 whole entry, looked up): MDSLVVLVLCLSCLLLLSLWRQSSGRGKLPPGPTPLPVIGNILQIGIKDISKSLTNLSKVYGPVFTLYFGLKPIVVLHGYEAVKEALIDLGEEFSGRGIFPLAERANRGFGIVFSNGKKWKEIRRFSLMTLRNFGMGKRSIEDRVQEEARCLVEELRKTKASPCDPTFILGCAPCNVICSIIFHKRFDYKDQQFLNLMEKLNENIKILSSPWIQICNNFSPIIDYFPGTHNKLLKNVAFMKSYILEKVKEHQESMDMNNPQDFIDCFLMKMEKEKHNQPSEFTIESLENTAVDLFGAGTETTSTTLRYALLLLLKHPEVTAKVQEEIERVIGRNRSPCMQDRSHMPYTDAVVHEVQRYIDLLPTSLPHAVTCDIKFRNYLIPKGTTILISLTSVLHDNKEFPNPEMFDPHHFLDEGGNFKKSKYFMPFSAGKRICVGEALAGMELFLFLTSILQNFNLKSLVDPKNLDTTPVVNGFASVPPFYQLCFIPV
Method in brief: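 CYP2C9 activity was measured with a P450-Glo proluciferin substrate. Enzyme–substrate mix was held with compound for 10 min at room temperature, then NADPH regeneration solution was added for 1 h at 37C. Luciferin product was read as luminescence.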

[5] = target: Cytochrome P450 3A4 (Homo sapiens) (UniProt P08684); test: Cytochrome P450 Family 3 Subfamily A Member 4 (CYP3A4) small molecule antagonists: luciferase reporter qHTS assay (AID 1671201); note: nearly all actives have a fitted effect of over 50% in size; note: potency is the fitted concentration of half-maximal effect
Cytochrome P450 3A4 (Homo sapiens), sequence (P08684 whole entry, looked up): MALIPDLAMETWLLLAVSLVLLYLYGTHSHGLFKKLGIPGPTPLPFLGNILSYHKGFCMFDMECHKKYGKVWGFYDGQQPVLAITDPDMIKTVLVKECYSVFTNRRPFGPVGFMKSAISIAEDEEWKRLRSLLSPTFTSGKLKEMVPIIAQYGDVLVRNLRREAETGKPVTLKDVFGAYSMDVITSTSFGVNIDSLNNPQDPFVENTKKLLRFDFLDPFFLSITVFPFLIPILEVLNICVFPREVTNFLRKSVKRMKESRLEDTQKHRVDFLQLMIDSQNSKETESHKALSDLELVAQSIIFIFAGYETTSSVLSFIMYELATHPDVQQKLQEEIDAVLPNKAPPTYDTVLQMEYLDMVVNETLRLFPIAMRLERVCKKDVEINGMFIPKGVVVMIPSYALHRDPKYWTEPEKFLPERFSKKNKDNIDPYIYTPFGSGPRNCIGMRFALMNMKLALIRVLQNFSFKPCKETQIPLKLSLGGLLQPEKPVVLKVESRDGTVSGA
Method in brief: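 Recombinant human CYP3A4 converts a proluciferin substrate to luciferin over 1 h at room temperature after NADPH regeneration solution is added (compound preincubated 10 min); detection reagent stops reaction, luminescence read 20 min later as relative units.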

Row | Structure (SMILES) | Potency [1] | Potency [2] | Potency [3] | Potency [4] | Potency [5]
1 | CCCCc1nc(Cl)c(CO)n1Cc1ccc(-c2ccccc2-c2nn[nH]n2)cc1 | inactive | inactive | inactive | – | –
2 | NC(=O)Cc1cccc2ccccc12 | inactive | – | – | inactive | inactive
3 | CCCCCCCCN1CCCC1=O | 10 µM (active) | 39.9 µM (active) | inactive | – | inactive
4 | [O-][n+]1cccc(CO)c1 | inactive | inactive | inactive | – | inactive
5 | Cc1onc(-c2c(Cl)cccc2Cl)c1C(=O)Cl | 21.9 µM (active) | inactive | inactive | – | –
6 | CC(=O)c1ccc2ccccc2c1 | 28.3 µM (active) | 7.96 µM (active) | inactive | – | inactive
7 | CCCCS(=O)(=O)N[C@@H](Cc1ccc(OCCCCC2CCNCC2)cc1)C(=O)O | inactive | – | – | inactive | inactive
8 | NS(=O)(=O)Cc1noc2ccccc12 | inactive | inactive | inactive | – | –
9 | CC(C)(N)C#N | inactive | inactive | inactive | – | inactive
10 | CC(C)(C)OC(=O)c1cccc(N)c1 | 25.9 µM (active) | 7.29 µM (active) | inactive | – | 16.3 µM (active)
11 | CCCOC(=O)CC | inactive | 35.5 µM (active) | inactive | – | inactive
12 | CC(=O)O[C@@]12CO[C@@H]1C[C@H](O)[C@@]1(C)C(=O)[C@H](O)C3=C(C)[C@@H](OC(=O)[C@H](O)[C@@H](NC(=O)OC(C)(C)C)c4ccccc4)C[C@@](O)([C@@H](OC(=O)c4ccccc4)[C@H]21)C3(C)C | inactive | inactive | inactive | – | –
13 | C[C@@H]1C[C@H]2[C@@H]3C[C@H](F)C4=CC(=O)C(Cl)=C[C@]4(C)[C@@]3(F)[C@@H](O)C[C@]2(C)[C@@]1(O)C(=O)CO | 8.71 µM (active) | inactive | inactive | – | –

From PubChem BioAssay (Tox21)
